# Shown are actives, neighbours in structure and some others; about 11% of the full set was active somewhere.
# OTUD3 block: blocks human OTUD3 ubiquitin-rhodamine cleavage; purified OTUD3, Ub-rhodamine fluorescence, 2 h; 47,000 tested, 0.7% active; inhibition, % at 25 µM; AID 1645858
# Target sequence (Q5T2D3 whole entry, looked up): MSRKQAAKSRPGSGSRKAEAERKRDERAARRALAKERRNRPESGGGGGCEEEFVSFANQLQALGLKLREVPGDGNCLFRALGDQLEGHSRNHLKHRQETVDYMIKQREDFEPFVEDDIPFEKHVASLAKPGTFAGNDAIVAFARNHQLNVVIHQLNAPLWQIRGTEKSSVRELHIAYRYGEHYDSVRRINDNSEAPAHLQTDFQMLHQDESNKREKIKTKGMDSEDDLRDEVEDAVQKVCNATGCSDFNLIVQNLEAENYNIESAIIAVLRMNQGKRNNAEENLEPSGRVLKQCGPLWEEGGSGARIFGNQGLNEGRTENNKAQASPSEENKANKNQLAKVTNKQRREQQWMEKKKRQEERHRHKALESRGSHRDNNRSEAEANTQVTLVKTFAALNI
# USP17 inh: blocks human USP17 ubiquitin-rhodamine cleavage; 47,000 tested, 6.5% active; AID 1645855; purified USP17, Ub-rhodamine cleavage fluorescence, 3 h; A8MUK1; inhibition, % at 50 µM
# USP28 block: inhibitors of human USP28 deubiquitinase; Q96RU2; purified USP28, Ub-rhodamine cleavage fluorescence, 30 min; inhibition, % at 25 µM; 47,000 tested, 3% active
# USP30 block: human USP30 deubiquitinase inhibition | 47,000 tested, 5.3% active | inhibition, % at 25 µM | purified USP30, Ub-rhodamine cleavage fluorescence
# An asterisk follows results filed as active; . = no result given. No stated cut-off is given here; in the data, active means inhibition above about 30%; inactive means the rest.
SMILES,OTUD3 block,USP17 inh,USP28 block,USP30 block
CCOc1cc(C2C3=C(CC(C)(C)CC3=O)Nc3onc(C)c32)ccc1O (configuration not stated),17,51*,12,45*
CCn1c(=O)c(-c2ccc(C(=O)Nc3ccccc3F)cc2)nc2cccnc21,5,48*,7,10
O=C(C(c1ccccc1)c1ccccc1)N1CCC(c2nc3c(nnn3Cc3c(F)cccc3Cl)c(=O)[nH]2)CC1,16,51*,38*,44*
Cc1cccc(NC(=O)C2CCN(C(=O)c3cc(-c4ccncc4)n[nH]3)CC2)c1,-5,0,1,-53
Cc1ccc2nc3c(cc(C(=O)N4CCCC(C)C4)n3Cc3ccccc3)c(=O)n2c1 (configuration not stated),-6,-11,.,.
CC(CCc1ccccc1)NC(=O)COc1ccc(Cl)c(Cl)c1 (configuration not stated),22,25,31*,27
O=C(Nc1ccccc1)c1noc2c1CCc1sccc1-2,5,37*,19,4
O=C(CSc1ncn[nH]1)Nc1ccc2c(c1)OCO2,-16,.,-12,-4
COc1ccc2oc(C(=O)Nc3ccc4ccccc4n3)c(C)c2c1,-5,32*,-11,-76
O=C(Cn1c(=O)c2sccc2n(CC(=O)NCCC2=CCCCC2)c1=O)NCc1ccccc1Cl,2,48*,.,.
Cn1c(SCC(=O)Nc2ccc3c(c2)OCCO3)nnc1-c1ccncc1,21,5,39*,21
O=C1COc2ccc(NC(=O)N3CCN(C(c4ccccc4)c4ccccc4)CC3)cc2N1,-3,3,3,-14
COc1cc2cc(Oc3ccc4ccc(=O)oc4c3)c(=O)oc2cc1O,0,-4,7,34*
CCNC(=O)c1cc2c(Cl)ccc3c2n1CCO3,-6,-11,27,-8
COc1ccc2nc(NC(=O)C3CCCN(S(=O)(=O)c4cnc[nH]4)C3)sc2c1 (configuration not stated),7,15,0,28
O=C(NC1CCCCC1)C(c1ccc(F)cc1)N(C(=O)CN1C(=O)c2ccccc2S1(=O)=O)c1ccccc1 (configuration not stated),8,20,11,31*
CCN(Cc1ccccc1)S(=O)(=O)c1ccc(C(=O)Nc2ccc(S(N)(=O)=O)cc2)cc1,-10,33*,5,-3
C=C(NC(=O)C(=C)NC(=O)c1csc(-c2ccc3c(n2)-c2csc(n2)-c2csc(n2)C(C(C)C2CO2)NC(=O)C(Cc2ccc(O)cc2)NC(=O)c2csc(n2)C(C(O)c2ccccc2)NC(=O)c2nc(sc2C)C(CC(N)=O)NC(=O)c2csc-3n2)n1)C(=O)O (configuration not stated),1,68*,22,24
COc1ccc(NC(=O)[C@H]2C[C@H](C(C)C)N[C@]23C(=O)Nc2ccccc23)cc1,3,6,.,.
COC(=O)c1cc2cc(NC(=O)c3cccc(Cl)c3)ccc2s1,-4,26,-8,36*
COc1ccccc1OCCCCn1c(C2CC(=O)N(c3ccccc3F)C2)nc2ccccc21 (configuration not stated),5,29,9,39*
COc1ccc(C2c3c(-c4ccccc4O)n[nH]c3C(=O)N2Cc2ccco2)cc1OC (configuration not stated),-10,-5,-8,-2
O=C(CCc1ccc2[nH]ccc2c1)NCc1ccc(F)cc1,-21,-21,-23,-55
COC(=O)c1ccc2c(=O)[nH]c(CN3CCCC3)nc2c1,0,-2,-4,0
O=C(COc1ccc(Cl)cc1Cl)Nc1ccccc1-c1nc2ccccc2[nH]1,17,84*,10,10
SMILES,OTUD3 block,USP17 inh,USP28 block,USP30 block
COc1ccc(CC(=O)NCC(c2cccnc2)S(=O)(=O)c2ccc(C)cc2)cc1 (configuration not stated),10,-17,6,28
CCc1ccc2[nH]c(=O)c(CN(CCc3ccc(OC)c(OC)c3)C(=O)Nc3ccccc3)cc2c1,1,44*,23,54*
CCn1c(CCNC(=O)c2ccccc2)nc2ccccc21,4,4,.,.
COC(=O)c1ccc2c(=O)n(CCCCCC(=O)NCCc3ccccc3Cl)c(=O)[nH]c2c1,-2,0,-15,-2
CCC1=C(c2ccc(C)cc2)S(=O)(=O)NC1=NCC(=O)NCc1cccc(C)c1,14,44*,20,15
O=C(c1ccc(N2CCc3ccccc32)s1)N1CCC(N2CCCCC2)CC1,8,46*,35*,1
CC(C)(Oc1ccc(Cl)cc1)C(=O)NCc1nnnn1-c1ccc(F)cc1,11,17,31*,18
O=C(COc1ccc(Cl)cc1)Nc1ccc(-c2cn3cccnc3n2)cc1,-57,35*,17,-149
Cc1noc(C)c1S(=O)(=O)NCc1ccc2c(c1)CCN2C(=O)c1ccccc1,3,0,6,10
COc1ccc(C)cc1NC(=O)C(Sc1nnc(C2CC2)n1Cc1ccccc1)c1ccccc1 (configuration not stated),14,22,30*,37*
COc1cc(O)c2c(=O)oc3c(O)c(OC)cc(C)c3c2c1,-9,-6,-9,13
Cc1nc(-c2cc(C)[nH]n2)cc(C2CCCN(S(=O)(=O)N(C)C)C2)n1 (configuration not stated),11,3,8,8
